# From PubChem BioAssay AID1645851 (National Center for Advancing Translational Sciences (NCATS), 2021)
# The whole screen tested about 140,000 compounds, of which about 1,200 (0.86%) were called active. The list comes from a sample in which actives are over-represented; it also holds similar structures and randomly drawn compounds. A number with no mark means an inactive call. Rule as the data show it: active = activity change below about -25%; inactive = the rest.
# Target: Inositol hexakisphosphate kinase 1 (Homo sapiens) (UniProt Q92551)
# Assay: Primary qHTS assay for small molecule inhibitors of Inositol hexaphosphate kinase 1 (IP6K1); also: series mostly up to about 58 µM
# Conditions: ADP-Glo luminescence, 2 h, hits give low values
# Procedure, shortened: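 ADP-Glo luminescence measures ADP made by human IP6K1 during a 2 h RT reaction with ATP/IP6 (mix at 1.3 mM/130 uM); top library doses 57.5 and 19.1 uM final.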
# % is scaled to controls: 0 for no effect and ±100 for the full control effect.
# Inositol hexakisphosphate kinase 1 (Homo sapiens), sequence (Q92551 whole entry, looked up): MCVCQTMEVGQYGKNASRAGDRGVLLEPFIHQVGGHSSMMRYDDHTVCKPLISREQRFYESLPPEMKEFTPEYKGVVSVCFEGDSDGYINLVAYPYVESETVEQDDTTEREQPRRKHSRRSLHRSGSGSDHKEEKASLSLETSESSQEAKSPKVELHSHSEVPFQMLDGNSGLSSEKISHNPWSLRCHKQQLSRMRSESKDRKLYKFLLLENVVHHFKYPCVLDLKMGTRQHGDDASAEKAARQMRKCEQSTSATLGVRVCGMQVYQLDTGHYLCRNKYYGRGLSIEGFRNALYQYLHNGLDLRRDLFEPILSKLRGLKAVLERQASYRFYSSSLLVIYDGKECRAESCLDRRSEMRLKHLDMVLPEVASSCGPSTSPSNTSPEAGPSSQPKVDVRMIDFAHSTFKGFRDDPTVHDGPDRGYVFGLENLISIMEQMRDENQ
row,SMILES,activity change
1,Cc1ccncc1C(=O)N1CCC2(CC1)CC(c1ccccc1)C(=O)N2C (centres undefined),-28.9% (active)
2,COc1ccc(-c2ccc3ncc(Nc4ccc(C(F)(F)F)cc4)n3n2)cn1,-13.9%
3,CCOC(=O)c1cc2c(=O)n3ccccc3nc2n(CC2CCCO2)c1=NC(=O)c1ccc(C(C)(C)C)cc1 (centres undefined),-2.99%
4,C#C[C@]1(O)CC[C@H]2[C@@H]3CCC4=CC(=O)CC[C@@H]4[C@H]3CC[C@@]21CC,3.56%
5,CCc1ccccc1N1CC(c2nc3ccccc3n2CCCCOc2ccccc2)CC1=O (centres undefined),-28.8% (active)
6,COC(=O)c1ccc(CO[C@H]2CCC=C3C[C@@H](O)CC[C@@]32C)cc1,17.7%
7,O=S(=O)(N[C@@H]1CCOC[C@H]1Oc1ccccn1)c1ccc(Cl)s1,-5.56%
8,COc1c(C)cnc(CN(C)C(=O)C2CC(=O)N(C3CCCC3)C2)c1C (centres undefined),-26.5% (active)
9,CCOc1ccccc1NC(=O)CN1C(=O)C(c2ccccc2)=NC12CCCC2,7.82%
10,O=[S+]([O-])(c1ccccc1)N1CC2(COCCN(Cc3cc(F)ccc3F)C2)C1,8.88%
11,COc1ccc(OCCCn2c(C3CC(=O)N(c4ccc(F)cc4)C3)nc3ccccc32)cc1 (centres undefined),-3.06%
12,COC(=O)NC1CCN(Cc2ccc(-c3cc(F)ccc3OC)cc2)C1 (centres undefined),6.69%
13,O=c1ncn(Cc2ccccc2)c2ccc(-c3ccoc3)nc12,-29% (active)
14,FC(F)(F)c1ccc(CN2CCC3(CC(c4cccc(C(F)(F)F)c4)=NO3)C2)cc1 (centres undefined),-5.41%
15,O=C(CC1CCCN(c2cnn(CC3CC3)c(=O)c2)C1)N1CCCC1 (centres undefined),15.7%
16,COCCNC(=O)c1cc(-c2cccc(Cl)c2)on1,-0.0295%
17,Cc1cc(C)cc(N2CCC(NS(=O)(=O)c3cn(C)c(C)n3)C2=O)c1 (centres undefined),-1.58%
18,O=C(NC1CCCCCC1)C1CCCN(Cc2cccc(-c3cccs3)c2)C1 (centres undefined),8.71%
19,COc1ccc(N2CCN(S(=O)(=O)CCNC(=O)C(c3ccccc3)c3ccccc3)CC2)cc1,23.7%
20,COc1ccccc1-c1ccc(CN2CCC(NC(=O)c3ccncc3)C2)cc1 (centres undefined),24.3%
21,CCOC(=O)c1scc(-c2ccccc2)c1S(=O)(=O)Nc1ccccc1F,-14.6%

row,SMILES,activity change
1,O=C(NCc1ccc2c(c1)OCO2)C1CCCN(Cc2cccc(-c3cccs3)c2)C1 (centres undefined),-3.87%
2,N#CSc1cc(SC#N)c(N)nc1N,-42.8% (active)
3,C#C[C@]1(O)CC[C@H]2[C@@H]3CCC4=C/C(=N/O)CC[C@@H]4[C@H]3CC[C@@]21CC,-79.6% (active)
4,CC(=O)c1cc(CC(=O)NCc2cc(F)c(F)cc2F)cs1,-1.78%
5,CCCS(=O)(=O)c1ncc(Cl)c(C(=O)Nc2scc(-c3ccccc3)c2C(=O)OCC)n1,-31.2% (active)
6,O=C(Nc1cccnc1)[C@@H]1C[C@@H](c2ccc(F)cc2)N([S+](=O)([O-])c2ccccc2)C1,19.9%
7,COc1cc(C(=O)NCCS(=O)(=O)N2CCN(c3ccccc3)CC2)cc(OC)c1OC,23.9%
8,CN(c1ccccc1)c1cc(=O)c2ccnc(Nc3cccc([S+](C)(=O)[O-])c3)c2o1,-11.6%
9,COc1ccccc1N1CCCc2ncc(C(=O)N3CCCC[C@@H]3c3ccccc3)cc21,-3.23%
10,CCOC(=O)c1cc2c(=O)n3ccccc3nc2n(Cc2ccco2)c1=NC(=O)c1ccc(F)cc1,-40.8% (active)
11,COc1ccc(-c2nc(CCNC(=O)c3ccc(Br)o3)cs2)cc1,-32.8% (active)
12,CN(CC1CCN(CCc2cccc(F)c2)CC1)C(=O)c1cn2cccnc2n1,28.9%
13,O=C(c1nc(-c2cccnc2)c2cnccn12)N1CCN(c2ncccn2)CC1,8.68%
14,C(=C\c1ccccc1)/CN1CCN(c2ncncn2)CC1,-5.21%
15,Cc1cc(N2CCC3(CC2)CC(c2ccccc2)C(=O)N3C)ncn1 (centres undefined),10.4%
16,O=C(NCc1ccco1)C1c2ccccc2C(=O)N(C2CCCC2)C12CCCCC2 (centres undefined),-8.07%
17,CN1C[C@H](NS(C)(=O)=O)CCC[C@@H](C(=O)N(C)Cc2cccnc2)CC1=O,5.58%
18,CC1=C[C@@H](CNC(C)C)[C@H](C(C)C)C[C@H]1Cc1nnc(-c2ccc(N(C)C)cc2)o1,-0.243%
19,COc1ccccc1-c1cc(-c2cccc([S+](C)(=O)[O-])c2)c2onc(C)c2n1,2.9%
20,Cc1ccc(-c2cc(C(=O)Oc3ccccc3Cl)no2)cc1C,-29.7% (active)
21,COc1ccc(C2Cn3nnc(C(=O)N4CCN(C(=O)c5cccc(Cl)c5)CC4)c3CO2)cc1 (centres undefined),2.61%

row,SMILES,activity change
1,COc1ccc(C2Cn3nnc(C(=O)N4CCN(C(=O)c5ccc(C)cc5C)CC4)c3CO2)cc1 (centres undefined),-25.2% (active)
2,Cn1ncc2c(C(=O)N3CCN(c4ncccn4)CC3)cc(-c3ccc(C(F)(F)F)cc3)nc21,2.25%
3,CC1=C(C(=O)Nc2ccccc2Cl)C(c2cccs2)n2ncnc2N1 (centres undefined),-26.4% (active)
4,CC(C)NC(=O)N1CCN(c2ccc3nnc(C4CC4)n3n2)CC1,5.65%
5,CCC(=O)Nc1cccc(-c2nc3cc(C)ccc3o2)c1,-27.3% (active)
6,O=C(NCc1ccc(F)c(F)c1)C1CCCN(Cc2cccc(-c3cccs3)c2)C1 (centres undefined),0.462%
7,Cc1noc(-c2ccc(OC3CN(C(=O)c4ccco4)C3)cc2)n1,5.28%
8,O=C(Cc1cccc(F)c1)N1CCC[C@H]1c1nc(-c2ccc(F)cc2)n[nH]1,21.1%
9,CCOC(=O)c1cc2c(=O)n3ccccc3nc2n(CC2CCCO2)c1=NC(=O)c1ccccc1F (centres undefined),-9.99%
10,CCOC(=O)c1ccc(NC(=O)c2csc3c2CCCCC3)cc1,3.62%
11,COc1ccccc1-c1ccc(CN2CCC(NC(=O)c3ccc(Cl)nc3)C2)cc1 (centres undefined),8.29%
12,COc1ccc(NC(=O)N2CCC(CC(=O)NCc3ccccc3)C2)cc1OC (centres undefined),-12.4%
13,CCOc1ccccc1CNC(=O)C1CCCN(S(=O)(=O)c2ccc3c(ccn3C)c2)C1 (centres undefined),-3.08%
14,Cc1nc2c(c(C)nn2-c2ccccc2)c(C)c1CCC(=O)NCCc1ccc(Cl)cc1,11.8%
15,CN(C)CC1(O)CCC2(CCN(C(=O)c3ccc4ccccc4n3)CC2)CC1,-13.2%
16,CC(=O)Nc1ccc(S(=O)(=O)N[C@H]2CO[C@H]3[C@@H]2OC[C@@H]3n2nnnc2-c2ccc(N(C)C)cc2)cc1,2.63%
17,O=C(Nc1cccc(NC(=O)c2ccc(Br)cc2)c1)c1ccccc1,-16%
18,O=C(OCc1ccccc1)N1CCOCC12CCN(Cc1ccncc1Cl)CC2,13%
19,CC1=C(C(=O)N(C)C)C(c2ccc(Cl)cc2)N2C(CC(=O)NC(C)c3ccccc3)=CSC2=N1 (centres undefined),33.5%
20,CCc1ccc(CN(C)C(=O)c2ccc3oc(-c4cccc(F)c4)nc3c2)nc1,12.9%
21,CC(C)(Oc1nn(Cc2cccc(Cl)c2)c2ccccc12)C(=O)Nc1cccnc1,-0.544%

row,SMILES,activity change
1,O=C(NC1CCN(c2nccc(Nc3ccccc3Cl)n2)CC1)c1ccccn1,0.678%
2,Cn1ncc2c(C(=O)NCc3ccc(Cl)cc3)cc(-c3ccc(F)cc3)nc21,11.6%
3,COc1ccccc1-c1cccc(C(=O)N2CCN(C(=O)Cc3ccc(F)cc3)CC2)c1,5.42%
4,CSCC(=O)N1CCC2(CC1)CC(c1ccccc1)CN(C)C2 (centres undefined),3.1%
5,Cc1ccc(NC(=O)c2nc(S(=O)(=O)Cc3cccc(C)c3)ncc2Cl)cc1,-17.5%
6,CCN(CC)CCNC(=O)C12CCCC=C1N(Cc1ccccc1)C(=O)CC2 (centres undefined),7.12%
7,CC(=O)Nc1cccc(C(=O)N2CCCN(c3cc(-c4ccc(Br)cc4)[nH]n3)CC2)c1,-10.1%
8,COc1ccc2[nH]c3c(c2c1)CCNC31CCN(C(=O)c2ccccc2)CC1,15.7%
9,COc1ccc(OC2CN(CC3CCCCC3)C2)cc1,-18%
10,COC[C@H]1C[C@@H](NC(=O)c2ccc(C#N)cc2)[C@H](O)[C@@H]1O,-1.35%
11,Cc1n[nH]c(C)c1CNC(=O)C1Cn2cccc2C(=O)N1Cc1ccccc1 (centres undefined),-3.14%
12,CNC(=O)[C@@H]1C[C@@H](n2cc(CNC(=O)Nc3cccc(Cl)c3C)nn2)CN1,11.8%
13,CCOC(=O)c1ccc(NC(=O)CSc2nc3c([nH]c4ccccc43)c(=O)n2C)cc1,32.9%
14,Cc1cc(Cl)ccc1OCC(=O)N1CCc2n[nH]c(=O)n2CC1,-14.4%
15,O=C(C1CCN(Cc2ccccc2-c2ccccc2F)CC1)N1CCC(c2ccccc2)CC1,20.1%
16,CCCS(=O)(=O)N1CCC(N2CC(OCCOC)C23CCCCC3)CC1 (centres undefined),-5.2%
17,CCc1ccccc1N1C(=O)CN(S(=O)(=O)CC)CC1(C)C(=O)NC1CCCCC1 (centres undefined),-30.6% (active)
18,O=C1CCN(CC(O)COc2ccccc2)c2cc3c(cc2CN1CC1CC1)OCO3 (centres undefined),-10.5%
19,CCCn1c(C)cnc1C1CCN(S(C)(=O)=O)C1 (centres undefined),2.78%
20,COc1ccc(C(=O)N2CCCC2C(=O)N2CCCC2c2nc3ccncc3[nH]2)cc1 (centres undefined),15.6%
21,COc1ccc(-c2ccc3ncc(Nc4cc(F)cc(N5CCOCC5)c4)n3n2)cn1,-29.7% (active)
